Consider 28 compounds from PubChem BioAssay (NCATS).

SMILES strings stand for the structures. Results filed as inconclusive are left out. Active and inactive are the calls of the source. Calls follow the shape of the dose curve; as a rule, active = well fitted inhibition curve with a large enough effect; inconclusive = small, poorly fitted or top-dose-only effect; inactive = flat fitted curve, though single readings scatter.

What all share (experiment): qHTS profiling for inhibitors of Plasmodium falciparum proliferation (AID 504749); also: nearly all actives have a fitted effect of over 60% in size
Conditions in all cases: P. falciparum in erythrocytes, SYBR Green DNA, 72 h; series mostly up to 28.7 µM

One test has as its system PAD. The essentials: (§1)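 SYBR Green fluorescence of parasite DNA, read after lysis and overnight dark incubation, measured growth over 72 h in erythrocyte culture at 0.3% parasitemia and 2.5% hematocrit. Data normalised to DMSO and 0.29 uM artemisinin, with plate-drift correction.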
The test system of another test is PC49. The essentials:
as §1

Another test deals with SC27B. The essentials: as §1
The next test has as its system TAB109. The essentials:
as §1

For the next test, the system named is TAB113. The essentials: as §1
The test system of the next test is W2. In short, it runs like this:
as §1

For the next test, the system named is TAB165. The essentials: as §1
In another test the test system is PC15. In short, it runs like this:
as §1

The subject of a further test is PC26. The essentials:
as §1
Potency is read from the fitted curve at half-maximal effect.

`O=C(O[C@H]1CN2CCC1CC2)N1CCc2ccccc2[C@@H]1c1ccccc1`: the Potency result in the test with PAD, in the test with PC49, in the test on SC27B, in the test with TAB109 and in the test on TAB113 was “inactive” in each case. Besides, the Potency in the test on W2 is 1.69 µM (active).
For `CC(CN(C)C)CN1c2ccccc2Sc2ccc(C(F)(F)F)cc21` (configuration not stated), the Potency with TAB165 is 12.6 µM (active); with W2 it was 0.426 µM (active).
In the case of `CCOc1cc(-c2nccc3cc(OC)c(OC)cc23)cc(OCC)c1OCC`, in the test with TAB109, the Potency entry is “inactive”. In addition, the Potency in the test on W2 was 15.1 µM (active).
As for `CC/C=C\C/C=C\C/C=C\CCCCCCCC(=O)O`, the Potency result with PC15, in the test with PC49, in the test on SC27B, in the test with TAB109, in the test on TAB113 and with W2 was “inactive” each time.
With `Cc1cc(-c2ccc(N=Nc3c(S(=O)(=O)O)cc4cc(S(=O)(=O)O)cc(N)c4c3O)c(C)c2)ccc1N=Nc1c(S(=O)(=O)O)cc2cc(S(=O)(=O)O)cc(N)c2c1O`, the Potency result in the test on PC15, in the test with PC49, with SC27B, in the test with TAB113 and in the test with W2 was “inactive” each time. Also, the Potency in the test with TAB165 was 12.6 µM (active).
On to `CN(C)CCOc1ccc(/C(=C(/CCCl)c2ccccc2)c2ccccc2)cc1`, for which the Potency result with PAD, in the test with PC26, with PC49, in the test with SC27B, in the test on TAB109 and in the test with TAB113 was “inactive” each time. Also, the Potency entry with TAB165 and with W2 was “inactive” in each case.
`CN(C)CCC=C1c2ccccc2C(C)(C)c2ccccc21`: the Potency result in the test with PC49 and in the test on SC27B was “inactive” throughout. Also, the Potency with W2 was 3.38 µM (active).
On to `CC(C)=CCC/C(C)=C/C=C/C(C)=C/C=C/C(C)=C/C=C/C=C(C)/C=C/C=C(C)/C=C/C=C(\C)CCC=C(C)C`, for which the Potency result with PC26, with TAB109 and with TAB113 was “inactive” throughout.
Turning to `C=CC[N+]1([C@H]2C[C@H]3[C@@H]4CC[C@H]5C[C@H](O)[C@@H](N6CCOCC6)C[C@]5(C)[C@H]4CC[C@]3(C)[C@H]2OC(C)=O)CCCC1`, the Potency entry with PC15 and with PC49 was “inactive” in each case. Moreover, the Potency with TAB109 was 6.31 µM (active); with W2 it was 5.36 µM (active).
As to `N[C@@H](Cc1cc(I)c(Oc2ccc(O)c(I)c2)c(I)c1)C(=O)O`, the Potency entry in the test with PC49 was “inactive”. The Potency in the test on W2 is 9.53 µM (active).
The matching figures for `N#Cc1ccc2c(c1)N(CCCN1CCC(O)CC1)c1ccccc1S2`: “inactive” and 4.26 µM (active).
In the case of `OCc1ccccc1`, the Potency with PC15 was 10 µM (active); in the test with W2 it was 5.36 µM (active).
`C[C@H]1O[C@@H](O[C@H]2[C@@H](O)C[C@H](O[C@H]3[C@@H](O)C[C@H](O[C@H]4CC[C@@]5(C)[C@H](CC[C@@H]6[C@@H]5C[C@@H](O)[C@]5(C)[C@@H](C7=CC(=O)OC7)CC[C@]65O)C4)O[C@@H]3C)O[C@@H]2C)C[C@H](O)[C@@H]1O`: the Potency result in the test with PAD, in the test with PC49, in the test on SC27B, in the test with TAB109, in the test with TAB113 and in the test with TAB165 was “inactive” in each case.
As for `O=C(c1cc2ccccc2o1)N1CCN(Cc2ccccc2)CC1`, the Potency entry in the test on PC15 and in the test on PC49 was “inactive” in each case. Besides, the Potency with TAB109 was 8.91 µM (active); in the test with TAB165, 11.2 µM (active).
`Cn1c(=O)c2c(ncn2CCOC(=O)C(C)(C)Oc2ccc(Cl)cc2)n(C)c1=O`: the Potency result in the test on PC15, in the test with PC26, in the test on PC49, in the test with SC27B, with TAB113 and in the test on W2 was “inactive” throughout.
`O=C(CCCN1CCC(C(=O)c2ccc(F)cc2)CC1)c1ccc(F)cc1`: the Potency entry in the test on PAD, in the test with SC27B and with TAB113 was “inactive” throughout. For the same compound, the Potency in the test on W2 is 3.79 µM (active).
For the compound `CC(=O)Nc1ccc(NC(=S)NC(=O)c2ccc(C(C)(C)C)cc2)cc1`, the Potency result in the test on PAD, in the test on PC26, in the test with PC49, with SC27B and in the test on TAB113 was “inactive” in each case. For the same compound, the Potency in the test with W2 was 7.57 µM (active).
Regarding `CCN(CC)CCC(=O)N1c2ccccc2Sc2ccc(Cl)cc21`, the values for the Potency in the test on PC49 and in the test on W2 were 11.2 µM (active) and 3.38 µM (active), respectively.
As for `CCCC(CCC)C(=O)OC1C[C@H]2CC[C@@H](C1)[N+]2(C)C` (some centres not stated), the Potency entry in the test with PC49 is “inactive”. The Potency in the test with SC27B is 12.6 µM (active).
With `CN(C)C(=O)CCSC(SCCC(=O)O)c1cccc(/C=C/c2ccc3ccc(Cl)cc3n2)c1` (configuration not stated), the Potency with PAD is 11.2 µM (active); with W2 it was 7.57 µM (active). Further, the Potency result with PC15 and with PC49 was “inactive” throughout.
Regarding `CN1CCCC(CN2c3ccccc3Sc3ccccc32)C1` (configuration not stated), the Potency entry with PC49 was “inactive”. Besides, the results for the Potency with TAB109, in the test on TAB165 and with W2 were 11.2 µM (active), 12.6 µM (active) and 3.38 µM (active), respectively.
On to `O=c1n(CC2CO2)c(=O)n(CC2CO2)c(=O)n1CC1CO1` (configuration not stated), for which the Potency result in the test on PC15, with PC26, with PC49, in the test on SC27B and with TAB113 was “inactive” each time.
As to `O=P(O)(O)OP(=O)(O)O`, the Potency result with PC15, in the test with PC49 and in the test on TAB109 was “inactive” throughout. For the same compound, the Potency with W2 was 13.5 µM (active).
Regarding `CNC(=O)[C@H](Cc1c[nH]c2ccccc12)NC(=O)[C@@H](CC(=O)NO)CC(C)C`, the Potency result in the test with PC15, in the test on PC26, in the test with PC49, in the test on SC27B and in the test with TAB113 was “inactive” throughout. Moreover, the Potency in the test with W2 was 15.1 µM (active).
Regarding `CC(C)NCC(O)COc1ccccc1-n1cccc1` (configuration not stated), the Potency entry in the test with PAD, with PC26, in the test on PC49, in the test with SC27B, in the test on TAB113 and in the test on TAB165 was “inactive” in each case.
As for `CCCCCCCCCCCCCCCCOCCOCCOCCOCCOCCOCCOCCOCCOCCOCCOCCOCCOCCOCCOCCOCCOCCOCCOCCOCCO`, the Potency was 11.2 µM (active) in the test on PC15; 12.6 µM (active) in the test with PC49; 12.6 µM (active) in the test on TAB109; 14.1 µM (active) with TAB165; 6.75 µM (active) in the test on W2.
Turning to `CC(=O)c1ccc2c(c1)N(CCCN1CCN(CCO)CC1)c1ccccc1S2`, the Potency was 11.2 µM (active) with PC15; 7.57 µM (active) with PC26; 11.2 µM (active) in the test with PC49; 7.08 µM (active) in the test on TAB109; 11.2 µM (active) in the test with TAB165; 5.36 µM (active) with W2.
In the case of `N=C(N)c1ccc(/C=C/c2ccc(C(=N)N)cc2O)cc1`, the Potency in the test with PC15 is 12.6 µM (active); in the test on PC26, 8.49 µM (active); in the test on SC27B it was 10 µM (active); with TAB109 it was 17.8 µM (active); in the test with TAB113 it was 3.98 µM (active); in the test with TAB165 it was 4.47 µM (active).
